Measurements published in PubChem BioAssay (EPA / NIEHS).
Several values for one entry are separate records, joined by “and”; a condition that tells them apart may be missing. Identical values can stand only once. Results filed as inconclusive are left out. More than one record can exist for a structure, and the calls need not agree. Activity calls are given as the source filed them. The calls were made as follows, unless noted: active = hit-call score of the fitted dose curve at least 0.9, where 1 is the maximum; inactive = score below 0.9.

Experiments:
[1] = target: Hepatocyte nuclear factor 4-alpha (Homo sapiens) (UniProt P41235); assay: ATG_HNF4a_TRANS: Attagene TRANS-FACTORIAL HepG2 Assay for human Hepatocyte Nuclear Factor 4 alpha (HNF4a) (AID 2282982; active = hit-call score of the fitted dose curve at least 0.9, where 1 is the maximum); conditions: HepG2 HNF4a transactivation reporter, mRNA readout
Chain of Hepatocyte nuclear factor 4-alpha (Homo sapiens) (P41235 whole entry, looked up, the tested form may be a part): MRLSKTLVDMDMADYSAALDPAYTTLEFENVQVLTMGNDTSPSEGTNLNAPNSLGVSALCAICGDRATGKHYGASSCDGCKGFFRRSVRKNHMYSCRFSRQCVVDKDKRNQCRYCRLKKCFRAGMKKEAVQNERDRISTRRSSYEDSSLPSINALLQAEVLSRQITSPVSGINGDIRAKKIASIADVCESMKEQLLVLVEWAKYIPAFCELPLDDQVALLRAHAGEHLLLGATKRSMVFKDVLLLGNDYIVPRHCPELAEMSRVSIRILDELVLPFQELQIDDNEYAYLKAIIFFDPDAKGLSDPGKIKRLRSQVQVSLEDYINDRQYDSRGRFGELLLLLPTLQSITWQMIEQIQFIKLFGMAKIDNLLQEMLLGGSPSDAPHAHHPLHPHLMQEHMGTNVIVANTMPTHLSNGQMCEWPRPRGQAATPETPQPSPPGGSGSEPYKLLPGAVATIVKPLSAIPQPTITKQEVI
How it was run: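 Readout is fluorescent reporter-transcript fragments resolved by capillary electrophoresis after RT-PCR from HepG2 cells dosed for 24 h. Cells carried transfected GAL4-UAS reporter constructs measuring exogenous NR-GAL4 chimera activity; DMSO served as baseline.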

[2] = ATG_M_06_TRANS: Attagene TRANS-FACTORIAL HepG2 Assay for M06 Transcription Factor (Internal Marker) (AID 2282983; active = hit-call score of the fitted dose curve at least 0.9, where 1 is the maximum;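 also: reporter transcript level by RT-PCR then capillary electrophoresis fluorescence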); conditions: HepG2 Attagene TRANS M06 internal marker reporter
How it was run: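 Cells: HepG2, transient multi-reporter transfection. Exposure: 24 h. Detection: RT-PCR, 6-FAM labelling, HpaI digestion (2 h, 37 °C), capillary electrophoresis. Baseline: DMSO.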

[3] = ATG_M_32_TRANS: Attagene TRANS-FACTORIAL HepG2 Assay for M32 Transcription Factor (Internal Marker) (AID 2282984; active = hit-call score of the fitted dose curve at least 0.9, where 1 is the maximum;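 also: transcript level of a background control reporter unit measured by RT-PCR and capillary electrophoresis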); conditions: HepG2 Attagene TRANS M32 internal marker reporter
How it was run: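 Measures reporter mRNA induction in human HepG2 liver cells after 24 h chemical treatment. Transcripts from transiently transfected GAL4-UAS reporter units are amplified, fluorescently labelled and sized by capillary electrophoresis; gain of signal relative to DMSO.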

[4] = target: Nuclear receptor subfamily 4 group A member 2 (Homo sapiens) (UniProt P43354); assay: ATG_NURR1_TRANS: Attagene TRANS-FACTORIAL HepG2 Assay for human Nuclear Receptor Related Protein 1 (NURR1) (AID 2282985; active = hit-call score of the fitted dose curve at least 0.9, where 1 is the maximum); conditions: HepG2 Attagene TRANS reporter, mRNA readout
Chain of Nuclear receptor subfamily 4 group A member 2 (Homo sapiens) (P43354 whole entry, looked up, the tested form may be a part): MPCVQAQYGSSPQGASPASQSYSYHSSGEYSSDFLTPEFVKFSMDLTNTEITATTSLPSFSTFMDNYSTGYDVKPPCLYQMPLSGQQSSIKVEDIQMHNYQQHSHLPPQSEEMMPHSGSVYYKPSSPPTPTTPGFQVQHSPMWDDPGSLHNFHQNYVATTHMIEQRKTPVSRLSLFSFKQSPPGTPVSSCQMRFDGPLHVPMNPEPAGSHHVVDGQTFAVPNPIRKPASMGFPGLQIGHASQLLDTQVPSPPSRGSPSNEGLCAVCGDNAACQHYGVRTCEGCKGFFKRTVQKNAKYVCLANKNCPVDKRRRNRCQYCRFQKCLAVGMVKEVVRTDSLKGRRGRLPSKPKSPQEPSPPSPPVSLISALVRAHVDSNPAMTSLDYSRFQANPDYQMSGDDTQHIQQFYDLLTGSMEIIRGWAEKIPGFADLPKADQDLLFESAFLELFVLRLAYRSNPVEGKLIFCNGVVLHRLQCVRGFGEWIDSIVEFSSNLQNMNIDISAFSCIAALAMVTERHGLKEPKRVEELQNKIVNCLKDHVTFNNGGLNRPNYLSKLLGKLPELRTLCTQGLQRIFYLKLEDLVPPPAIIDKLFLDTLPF
How it was run: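 Transient transfection of HepG2, human liver cells, with multiple GAL4-UAS reporter transcription units. Cells dosed 24 h, RNA isolated, reverse-transcribed, PCR-amplified, FAM-labelled, HpaI-digested, sized by capillary electrophoresis. DMSO served as negative control.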

[5] = target: Transcriptional activator Myb (Homo sapiens) (UniProt P10242); assay: ATG_Myb_CIS: Attagene CIS-FACTORIAL HepG2 Assay for human Myeloblastosis (Myb) Proto-Oncogene Transcription Factor (AID 2282986); conditions: HepG2 Attagene CIS-FACTORIAL Myb reporter transcription; actives raise or lower the signal
Chain of Transcriptional activator Myb (Homo sapiens) (P10242 whole entry, looked up): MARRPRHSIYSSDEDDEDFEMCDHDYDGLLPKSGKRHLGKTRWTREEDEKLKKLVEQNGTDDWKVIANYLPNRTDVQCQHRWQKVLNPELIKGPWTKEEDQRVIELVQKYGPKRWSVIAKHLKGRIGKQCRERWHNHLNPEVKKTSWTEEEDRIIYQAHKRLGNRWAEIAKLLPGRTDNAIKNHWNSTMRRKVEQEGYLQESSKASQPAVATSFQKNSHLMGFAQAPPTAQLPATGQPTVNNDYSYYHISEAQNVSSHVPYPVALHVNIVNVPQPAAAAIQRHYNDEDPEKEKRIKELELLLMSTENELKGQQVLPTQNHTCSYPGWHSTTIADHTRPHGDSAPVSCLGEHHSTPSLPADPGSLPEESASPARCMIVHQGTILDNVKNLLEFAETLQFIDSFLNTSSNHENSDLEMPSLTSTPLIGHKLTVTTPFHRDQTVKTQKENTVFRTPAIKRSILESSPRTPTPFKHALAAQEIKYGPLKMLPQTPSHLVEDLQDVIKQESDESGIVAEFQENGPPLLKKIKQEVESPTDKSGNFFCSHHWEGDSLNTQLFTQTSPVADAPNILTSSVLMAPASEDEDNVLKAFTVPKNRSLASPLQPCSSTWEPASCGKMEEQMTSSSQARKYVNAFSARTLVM
How it was run: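 HepG2 cells were transiently transfected with cis-regulated multiple reporter transcription units reflecting endogenous Myb activity, then exposed to compound for 24 hours. Reporter mRNA was measured by RT-PCR with capillary electrophoresis; bidirectional fitting versus DMSO baseline.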

[6] = target: Nuclear respiratory factor 1 (Homo sapiens) (UniProt Q16656); assay: ATG_NRF1_CIS: Attagene CIS-FACTORIAL HepG2 Assay for human Nuclear Respiratory Factor 1 (NRF1) Orphan Gene (AID 2282987); conditions: HepG2 NRF1 cis-element reporter, Attagene multiplex; actives raise or lower the signal
Chain of Nuclear respiratory factor 1 (Homo sapiens) (Q16656 whole entry, looked up): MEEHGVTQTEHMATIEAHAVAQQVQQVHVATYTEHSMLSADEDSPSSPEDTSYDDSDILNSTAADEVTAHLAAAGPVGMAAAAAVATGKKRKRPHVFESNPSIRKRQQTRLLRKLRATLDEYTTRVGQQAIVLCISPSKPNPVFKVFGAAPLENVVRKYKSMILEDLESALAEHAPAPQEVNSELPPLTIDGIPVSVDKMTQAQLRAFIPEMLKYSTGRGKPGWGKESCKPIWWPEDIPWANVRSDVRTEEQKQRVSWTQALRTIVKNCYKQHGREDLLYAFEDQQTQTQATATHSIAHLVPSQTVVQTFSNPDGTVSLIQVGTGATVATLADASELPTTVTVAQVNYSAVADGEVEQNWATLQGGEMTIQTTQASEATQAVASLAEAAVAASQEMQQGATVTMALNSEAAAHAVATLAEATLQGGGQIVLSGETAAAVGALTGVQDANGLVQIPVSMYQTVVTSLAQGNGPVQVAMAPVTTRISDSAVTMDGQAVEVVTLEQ
How it was run: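 HepG2 cells transiently transfected with multiple reporter transcription units under cis-regulatory promoter control, so endogenous transcription-factor activity is read. After 24 h compound exposure, reporter mRNA quantified by RT-PCR, fluorescent labelling, HpaI digestion and capillary electrophoresis; bidirectional fitting versus DMSO.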

[7] = ATG_NFI_CIS: Attagene CIS-FACTORIAL HepG2 Assay for human Nuclear Factor I (NFI) (AID 2282989); conditions: HepG2 cis-regulatory reporter, NFI response element transcription; actives raise or lower the signal
How it was run: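 HepG2 cells transiently transfected with cis-element-driven multiplexed reporter transcription units, dosed for 24 h. Reporter mRNA quantified by RT-PCR, fluorescent labelling, HpaI digestion and capillary electrophoresis; bidirectional fit versus DMSO baseline.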

[8] = target: Myc proto-oncogene protein (Homo sapiens) (UniProt P01106); assay: ATG_Myc_CIS: Attagene CIS-FACTORIAL HepG2 Assay for human Myelocytomatosis (Myc) Proto-Oncogene Transcription Factor (AID 2282990); conditions: HepG2, Attagene cis-reporter transcription factor activity; actives raise or lower the signal
Chain of Myc proto-oncogene protein (Homo sapiens) (P01106 whole entry, looked up, the tested form may be a part): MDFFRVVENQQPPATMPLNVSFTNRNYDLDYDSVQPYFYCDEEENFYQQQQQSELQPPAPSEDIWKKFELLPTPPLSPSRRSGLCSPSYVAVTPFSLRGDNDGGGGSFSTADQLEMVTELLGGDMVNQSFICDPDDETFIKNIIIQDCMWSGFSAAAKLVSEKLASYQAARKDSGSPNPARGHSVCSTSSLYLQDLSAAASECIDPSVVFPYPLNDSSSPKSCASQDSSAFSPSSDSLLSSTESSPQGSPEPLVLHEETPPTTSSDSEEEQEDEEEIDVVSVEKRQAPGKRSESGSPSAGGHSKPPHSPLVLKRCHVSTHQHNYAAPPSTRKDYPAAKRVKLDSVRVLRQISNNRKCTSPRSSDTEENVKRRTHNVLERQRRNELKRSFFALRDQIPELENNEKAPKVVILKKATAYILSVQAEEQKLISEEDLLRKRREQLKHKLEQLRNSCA
How it was run: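 After 24 h chemical treatment of HepG2 cells carrying multiplexed cis-regulated reporter constructs, reporter transcripts quantified by RT-PCR and capillary electrophoresis of fluorescent fragments. Gain or loss fitted against DMSO baseline.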

[9] = ATG_NRF2_ARE_CIS: Attagene CIS-FACTORIAL HepG2 Assay for human Nuclear Factor Erythroid 2 Related Factor 2 (NFR2) response to Antioxidant Response Elements (ARE) (AID 2282992); conditions: HepG2 Attagene ARE/NRF2 reporter, transcription factor activity; actives raise or lower the signal;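 as to AC50: reporter mRNA level measured by RT-PCR and capillary electrophoresis fluorescence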
How it was run: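 Transient MRTU transfection of HepG2; 24 h compound exposure; TriZol RNA, RT with oligo(dT), PCR, 6-FAM primer extension, HpaI cut, CE. Bidirectional fit vs DMSO.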

[10] = BSK_3C_TissueFactor: BioMAP Diversity Plus: 3C Assay for Tissue Factor Biomarker Activity (AID 2282997); conditions: BioMAP 3C HUVEC, tissue factor biomarker readout; actives raise or lower the signal
How it was run: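 Dosing of human umbilical vein endothelial cells preceded a 24 h incubation. Tissue Factor was then read by ELISA, with increases and decreases both scored relative to DMSO controls.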

[11] = BSK_3C_uPAR: BioMAP Diversity Plus: 3C Assay for Urokinase-type plasminogen activator receptor (uPAR) Biomarker Activity (AID 2282998); conditions: BioMAP 3C HUVEC, uPAR biomarker ELISA; actives raise or lower the signal
How it was run: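 Human umbilical vein endothelial primary cells were exposed to test chemical for 24 h. Cell-surface uPAR was then quantified by ELISA, and responses were fitted bidirectionally against DMSO as negative control and baseline.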

[12] = BSK_3C_VCAM1: BioMAP Diversity Plus: 3C Assay for Vascular cell adhesion molecule 1 (VCAM1) Biomarker Activity (AID 2282999); conditions: BioMAP 3C HUVEC, VCAM1 ELISA, cytokine-stimulated; actives raise or lower the signal
How it was run: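 Endothelial cells from human umbilical vein are treated with test chemical. At 24 h, VCAM-1 is measured by ELISA, and responses in either direction are fitted relative to DMSO.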

[13] = BSK_4H_Eotaxin3: BioMAP Diversity Plus: 4H Assay for Eotaxin 3 Biomarker Activity (AID 2283000); conditions: primary human endothelial cells (HUVEC); actives raise or lower the signal
How it was run: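 Human umbilical vein endothelial cells (BSK_4H system) dosed with test chemical; Eotaxin-3 (CCL26) measured by ELISA 24 h after dosing. Bidirectional curve fitting relative to DMSO negative control as baseline.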

[14] = target: human Peroxisome Proliferator-activated Receptor alpha (PPARa), PPARA (gene 5465) (UniProt Q07869); assay: ATG_PPARa_TRANS: Attagene TRANS-FACTORIAL HepG2 Assay for human Peroxisome Proliferator-activated Receptor alpha (PPARa) (AID 2283001; active = hit-call score of the fitted dose curve at least 0.9, where 1 is the maximum;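 as to AC50: potency for gain of reporter signal over DMSO so agonist or activator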)
Chain of human Peroxisome Proliferator-activated Receptor alpha (PPARa), PPARA (gene 5465) (Q07869 whole entry, looked up, the tested form may be a part): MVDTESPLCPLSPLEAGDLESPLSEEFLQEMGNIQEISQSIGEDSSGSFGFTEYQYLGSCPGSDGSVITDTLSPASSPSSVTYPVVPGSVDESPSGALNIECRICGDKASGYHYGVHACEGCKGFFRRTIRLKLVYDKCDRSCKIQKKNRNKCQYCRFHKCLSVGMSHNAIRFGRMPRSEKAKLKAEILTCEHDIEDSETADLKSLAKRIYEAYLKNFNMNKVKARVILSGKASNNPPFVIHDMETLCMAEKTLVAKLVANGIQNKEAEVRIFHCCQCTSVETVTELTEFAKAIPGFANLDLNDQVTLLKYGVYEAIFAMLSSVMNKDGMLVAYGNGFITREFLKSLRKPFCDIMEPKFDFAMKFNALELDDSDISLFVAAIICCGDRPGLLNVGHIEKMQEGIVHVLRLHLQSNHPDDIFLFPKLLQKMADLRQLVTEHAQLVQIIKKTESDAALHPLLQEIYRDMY
How it was run: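 Read-out is fluorescence of reporter cDNA fragments resolved by capillary electrophoresis after RT-PCR. Human HepG2 liver cells carried transfected PPARa-Gal4 chimera and GAL4-UAS reporter units, treated 24 h; activity scored as increase over DMSO.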

[15] = target: human Peroxisome Proliferator-activated Receptor delta (PPARd), PPARD (gene 5467) (UniProt Q03181); assay: ATG_PPARd_TRANS: Attagene TRANS-FACTORIAL HepG2 Assay for human Peroxisome Proliferator-activated Receptor delta (PPARd) (AID 2283002; active = hit-call score of the fitted dose curve at least 0.9, where 1 is the maximum)
Chain of human Peroxisome Proliferator-activated Receptor delta (PPARd), PPARD (gene 5467) (Q03181 whole entry, looked up, the tested form may be a part): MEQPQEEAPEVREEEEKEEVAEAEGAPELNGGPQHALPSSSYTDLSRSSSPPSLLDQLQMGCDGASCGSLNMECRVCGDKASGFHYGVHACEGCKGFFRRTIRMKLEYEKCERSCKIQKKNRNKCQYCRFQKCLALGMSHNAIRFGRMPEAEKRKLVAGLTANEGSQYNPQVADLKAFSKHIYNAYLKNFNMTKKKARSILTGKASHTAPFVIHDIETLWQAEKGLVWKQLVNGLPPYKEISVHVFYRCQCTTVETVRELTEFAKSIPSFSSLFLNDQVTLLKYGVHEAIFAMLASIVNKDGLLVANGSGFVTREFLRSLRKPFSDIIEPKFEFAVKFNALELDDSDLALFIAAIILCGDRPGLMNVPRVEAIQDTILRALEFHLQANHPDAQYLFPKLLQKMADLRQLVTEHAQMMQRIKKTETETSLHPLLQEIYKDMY
How it was run: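 Read-out is induced reporter mRNA, quantified by RT-PCR with fluorescent labelling and capillary electrophoresis after 24 h dosing. Cells are HepG2 transiently carrying multiple GAL4-UAS reporter units driven by exogenous NR-GAL4 chimeras; DMSO serves as baseline.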

[16] = read-out: Intercellular Adhesion Molecule 1 (ICAM1), ICAM1 (gene 3383); assay: BSK_3C_ICAM1: BioMAP Diversity Plus: 3C Assay for Intercellular Adhesion Molecule 1 (ICAM1) Biomarker Activity (AID 2283003); conditions: primary human endothelial cells (HUVEC); actives raise or lower the signal
How it was run: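 ICAM-1 levels measured by ELISA after HUVEC cultures in the 3C system had been dosed for 24 h. Gain or loss of signal relative to DMSO was fitted in both directions.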

[17] = target: human Retinoic Acid Receptor beta (RARb), RARB (gene 5915) (UniProt P10826); assay: ATG_RARb_TRANS: Attagene TRANS-FACTORIAL HepG2 Assay for human Retinoic Acid Receptor beta (AID 2283004; active = hit-call score of the fitted dose curve at least 0.9, where 1 is the maximum)
Chain of human Retinoic Acid Receptor beta (RARb), RARB (gene 5915) (P10826 whole entry, looked up, the tested form may be a part): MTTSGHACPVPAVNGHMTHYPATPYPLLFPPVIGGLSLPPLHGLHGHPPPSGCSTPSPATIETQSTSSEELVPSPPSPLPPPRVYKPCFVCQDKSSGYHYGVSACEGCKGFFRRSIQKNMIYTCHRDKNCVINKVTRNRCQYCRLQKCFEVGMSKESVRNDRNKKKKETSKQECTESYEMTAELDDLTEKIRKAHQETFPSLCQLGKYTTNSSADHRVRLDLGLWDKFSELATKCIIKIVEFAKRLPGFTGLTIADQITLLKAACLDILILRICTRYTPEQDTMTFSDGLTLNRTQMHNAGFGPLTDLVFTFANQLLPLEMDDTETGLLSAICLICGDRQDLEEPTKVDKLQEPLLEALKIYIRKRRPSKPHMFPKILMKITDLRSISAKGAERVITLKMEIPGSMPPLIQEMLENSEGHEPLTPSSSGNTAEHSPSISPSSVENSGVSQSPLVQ
How it was run: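 Induction of reporter mRNA from a chimeric RARb-Gal4 construct was measured by RT-PCR, FAM labelling, HpaI digestion and capillary electrophoresis. Measurements followed 24 h compound treatment of transiently transfected human HepG2 liver cells, with DMSO as baseline.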

[18] = ATG_Oct_MLP_CIS: Attagene CIS-FACTORIAL HepG2 Assay for human Octamer-Binding Transcription Factor (Oct) (AID 2282993); conditions: HepG2 Attagene cis-factorial Oct reporter, mRNA; actives raise or lower the signal
How it was run: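 HepG2 cells transiently transfected with cis-promoter-driven multiplexed reporter transcription units, dosed for 24 h. Reporter mRNA quantified by RT-PCR, fluorescent labelling, HpaI digestion and capillary electrophoresis; bidirectional fits versus DMSO baseline.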

[19] = target: Cellular tumor antigen p53 (Homo sapiens) (UniProt P04637); assay: ATG_p53_CIS: Attagene CIS-FACTORIAL HepG2 Assay for human p53 Transcription Factor (AID 2282994); conditions: HepG2 p53 cis-element reporter, Attagene mRNA; actives raise or lower the signal
Chain of Cellular tumor antigen p53 (Homo sapiens) (P04637 whole entry, looked up): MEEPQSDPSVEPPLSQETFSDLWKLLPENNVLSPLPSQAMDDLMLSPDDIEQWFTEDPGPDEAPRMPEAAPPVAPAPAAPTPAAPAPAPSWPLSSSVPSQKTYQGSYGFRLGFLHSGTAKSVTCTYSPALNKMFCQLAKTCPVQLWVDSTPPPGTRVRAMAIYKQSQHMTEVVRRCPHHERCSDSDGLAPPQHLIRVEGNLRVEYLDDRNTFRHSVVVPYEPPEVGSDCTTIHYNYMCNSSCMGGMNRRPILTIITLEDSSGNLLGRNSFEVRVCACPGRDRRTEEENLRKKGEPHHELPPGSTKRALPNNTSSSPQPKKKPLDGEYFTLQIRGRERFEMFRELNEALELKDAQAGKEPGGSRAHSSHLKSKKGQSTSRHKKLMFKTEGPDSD
How it was run: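 HepG2, transient MRTU transfection (cis promoter elements, endogenous TFs); 24 h dosing; RNA isolation, RT-PCR, 6-FAM primer extension, HpaI digest, CE fluorescence; bidirectional fit vs DMSO.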

[20] = ATG_NF_kB_CIS: Attagene CIS-FACTORIAL HepG2 Assay for human Nuclear Factor Kappa B (NF-kB) (AID 2282991); conditions: HepG2 Attagene cis-factorial NF-kB reporter mRNA; actives raise or lower the signal
How it was run: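 HepG2 cells transiently transfected with multiplexed cis-element reporter units measuring endogenous transcription factor activity; reporter mRNA read 24 h after dosing by RT-PCR, fluorescent labelling, HpaI digestion and capillary electrophoresis. Bidirectional fit against DMSO baseline.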

Measured: AC50

CCNS(=O)(=O)C(F)(F)C(F)(F)C(F)(F)C(F)(F)C(F)(F)C(F)(F)C(F)(F)C(F)(F)F
inactive: [1] | [2] | [3] | [4] | [5] | [6] | [7] | [8] | [10] | [11] | [12] | [13] | [14] | [15] | [16] | [17]
active: [5] 25.8 µM | [7] 117 µM and 61.4 µM | [8] 96.5 µM | [9] 25.7 µM and 41.5 µM and 13.3 µM | [11] 19.6 µM | [12] 14.8 µM | [13] 22.4 µM and 17 µM | [14] 63.9 µM and 56.2 µM

CC(O)CCO (configuration not stated)
not listed: [14] | [20]
inactive: all other assays above

CCCCOC(=O)c1ccccc1C(=O)OCc1ccccc1
active: [9] 48.3 µM
not listed: [4] | [17] | [20]
inactive: all other assays above

CCCCCCCCn1sccc1=O
active: [5] 11.6 µM | [6] 16.5 µM | [7] 17.2 µM | [8] 17.5 µM | [20] 21.1 µM | [18] 15.9 µM | [19] 19.9 µM | [10] 11.7 µM | [11] 15.3 µM | [12] 9.3 µM | [13] 9.13 µM | [16] 11.7 µM
inactive: [1] | [2] | [3] | [9] | [14]

[As]#[In]
not listed: [3] | [14] | [15] | [18] | [20]
inactive: all other assays above

C[C@]12C=CC3=C4CCC(=O)C=C4CC[C@H]3[C@@H]1CC[C@@H]2O
active: [7] 11.9 µM | [9] 17.5 µM and 11.3 µM | [18] 71.1 µM and 13.9 µM and 9.62 µM | [11] 7.23 µM | [12] 9.42 µM | [15] 73.6 µM
inactive: [1] | [2] | [3] | [4] | [5] | [6] | [7] | [8] | [9] | [18] | [10] | [13] | [14] | [15] | [16]
